# HSP90 refold inh = inhibitors of HSP90 luciferase refolding in rabbit reticulocyte lysate; luciferase refolding luminescence, 3 h; 290,000 compounds, 0.91% hits; AID 1789; inhibition, % at 5.6 µM;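 active = inhibition above the screen-wide mean plus 3 SD, computed separately per campaign, cut at about 16% in these data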;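 note: inhibitors lower the luminescence because luciferase stays unfolded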
# TWEAK-Fn14 inh = TWEAK-Fn14 signaling inhibition. TWEAK-stimulated Fn14 reporter cells, luciferase luminescence, 8 h. inhibition, % at 10 µM. 360,000 compounds, 2% hits; in the data active = inhibition above about 50%
# TROY NFkB inh = inhibitors of TROY-dependent NF-kB signaling; Q293 LMP1-TROYcd NF-kB luciferase reporter, 4 h; inhibition, % at 10 µM; AID 1347056; 360,000 compounds, 0.98% hits;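 active = compounds whose plate-normalised and pattern-corrected inhibition of the luciferase reporter signal at the single screening dose is 50% or more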
# LGR2 antag = Drosophila LGR2 receptor signaling inhibition; HEK293 LGR2, CRE-luciferase, bursicon-stimulated, 4 h; inhibition, % at 9.99 µM; 380,000 compounds, 0.35% hits; AID 720647;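 active = drop in luminescence signal, shown as inhibition above about 50% in the replicate tests, limit read from the data, passing the limit was not always enough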;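 note: agonist challenge used bursicon conditioned medium at about half maximal strength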
# Hits are given with their value; i = inactive; ? = inconclusive; nt = no result given; ! = not active in a repeat. Most compounds without a hit are left out; they make up all but 2.2% or so of the library.
SMILES,HSP90 refold inh,TWEAK-Fn14 inh,TROY NFkB inh,LGR2 antag
C1CCC(C(CC2CCCCN2)C2CCCCC2)CC1 (stereo not drawn),i,i,i,57.9!
Cc1ccc(CSc2nc3ncccc3[nH]2)cc1,i,i,i,nt
O=C(C[C@@H]1CC[C@H](NS(=O)(=O)c2ccc(F)cc2)[C@H](CO)O1)NC1CCC1,nt,nt,nt,i
CNC[C@H]1Oc2ccc(NC(=O)Nc3c(C)noc3C)cc2C(=O)N([C@@H](C)CO)C[C@@H]1C,nt,nt,nt,i
O=C(NC12CC3CC(CC(C3)C1)C2)c1ccc(COc2ccc(Cl)cc2[N+](=O)[O-])o1,i,i,i,nt
CCc1nc2ccc(C(=O)N3CCN(CC)CC3)cc2nc1CC,i,i,i,i
CC(=O)N1CCN(c2ccc(NC(=O)c3ccc(C(C)(C)C)cc3)cc2)CC1,i,i,51.7,i
C[C@@H]1CN([C@@H](C)CO)C(=O)c2cc(NC(=O)CCC(F)(F)F)ccc2O[C@@H](C)CCCCO[C@H]1CN(C)C(=O)CCCN(C)C,nt,nt,nt,i
Cc1cccc(C)c1NS(=O)(=O)c1ccc(NC(=O)c2ccc(Cl)c([N+](=O)[O-])c2)cc1,i,86.7,68.3,i
COc1ccc(/C=C2\COc3ccccc3C2=O)c(OC)c1,i,i,i,i
CC(=O)Nc1ccc(N2CCCCC2)cc1,i,i,i,nt
Cc1cc(C)cc(OCC(=O)NCC2CCCO2)c1 (stereo not drawn),i,89,73,i
O=C(Nc1ccccc1)N1CCCC1,i,i,i,i
CN=Cc1nc(-c2ccccc2)oc1O,i,i,i,nt
O=C(C1CCCC1)N1C[C@@H]2N[C@H](C1)C2c1ccc(-c2cccc(F)c2)cc1 (stereo partly drawn),nt,nt,nt,i
O=C1/C(=C/c2ccc3c(c2)OCO3)SC(=S)N1CCC(=O)N(CCO)c1ccccc1,nt,i,i,i
C[C@@H]1CN([C@@H](C)CO)C(=O)Cc2cc(NS(=O)(=O)c3cccs3)ccc2O[C@H]1CN(C)Cc1ccncc1,nt,nt,nt,i
Cc1ccc(C(=O)NCc2ccc3c(c2)OCO3)c(Cl)c1,nt,i,i,i
COC(=O)c1cc(=O)n(Cc2ccc3c(c2)OCO3)c(=Nc2ccc(F)cc2)s1,i,i,i,?
COc1ccc2nc(Nc3nc(CSc4nc5ccccc5[nH]4)cc(=O)[nH]3)nc(C)c2c1,i,91,58,87
CNC[C@@H]1OCCCC[C@@H](C)Oc2ccc(NS(=O)(=O)c3ccccc3)cc2C(=O)N([C@@H](C)CO)C[C@@H]1C,nt,nt,nt,i
Cc1ccc(-c2nc(N)sc2C)cc1,i,i,88,i
Fc1ccccc1/C=C/c1ccc2ccccc2n1,i,89,59,90
O=C(CN(c1cccc(Br)c1)S(=O)(=O)c1ccccc1)N/N=C/c1cc([N+](=O)[O-])ccc1O,nt,i,52,i
CCCC(=O)Nc1ccc2c(c1)OC[C@H](C)N(Cc1ccc(-c3ccccn3)cc1)C[C@@H](C)[C@@H](OC)CN(C)C2=O,nt,nt,nt,i
SMILES,HSP90 refold inh,TWEAK-Fn14 inh,TROY NFkB inh,LGR2 antag
CCn1c(C)nc2cc(C(=O)OC(C(F)(F)C(F)F)C(F)(F)C(F)F)ccc21,i,i,57,nt
O=C(c1ccc(F)cc1)N1C[C@@H]2N[C@H](C1)C2c1ccc(-c2ccccc2F)cc1 (stereo partly drawn),nt,nt,nt,i
CC1(C)CC(=O)c2cc(C(=O)NNc3ccccc3)c(=O)n(-c3ccccc3)c2C1,i,i,i,i
Cc1noc(C)c1NC(=O)Nc1ccc2c(c1)C(=O)N([C@@H](C)CO)C[C@@H](C)[C@@H](CN(C)C(=O)CCCN(C)C)OCCCC[C@H](C)O2,nt,nt,nt,i
CO[C@@H]1CN(C)C(=O)c2cc(NC(C)=O)ccc2OC[C@H](C)N(Cc2cccnc2)C[C@H]1C,nt,nt,nt,i
C[C@H](CO)N1C[C@H](C)[C@H](CN(C)C(=O)Nc2ccc(C(F)(F)F)cc2)OCCCC[C@H](C)Oc2ccc(NC(=O)NC3CCCCC3)cc2C1=O,nt,nt,nt,55
OCCN(CCO)c1cc2c3ccccc3ccc2c2ccccc12,nt,99.2,51.5,84.9
C[C@@H]1CN([C@H](C)CO)C(=O)c2cccc(NS(=O)(=O)c3cn(C)cn3)c2O[C@@H]1CN(C)C(=O)Nc1ccc2c(c1)OCO2,nt,nt,nt,i
Cc1cc(C)nc(Sc2ccc([N+](=O)[O-])cc2[N+](=O)[O-])n1,i,58,i,i
C[C@@H]1CN([C@@H](C)CO)C(=O)c2cc(NS(C)(=O)=O)ccc2O[C@H]1CN(C)S(=O)(=O)c1ccc(Cl)cc1,nt,nt,nt,i
CN1[C@@H]2c3ccc(-c4ccccc4)c(=O)n3C[C@H]1[C@H](CO)[C@H]2C(=O)NCC1CCCCC1,nt,nt,nt,i
Cc1cc(C2=NNC(=NC3CC3)SC2)c(C)n1-c1ccccc1,i,96,i,i
CC(C)n1c(SCC(=O)N2c3ccccc3Sc3ccccc32)nc2c1c(=O)n(C)c(=O)n2C,i,i,i,i
O=C1CNC(=S)N1c1nc(-c2ccccc2)cs1,i,i,i,i
Cc1cc(C(=O)COC(=O)C2=COCCO2)c(C)n1-c1ccc2c(c1)OCO2,i,i,i,nt
COC(=O)C[C@H]1C[C@H]2c3cc(NS(C)(=O)=O)ccc3O[C@H]2[C@H](CO)O1,nt,nt,nt,i
COc1ccc(CC(=O)Nc2nc(-c3ccccc3)c(C(C)=O)s2)cc1OC,i,57.2,i,i
CCN(CC)S(=O)(=O)c1ccc2oc(C(=O)NCC3COc4ccccc4O3)c(C)c2c1 (stereo not drawn),i,56,i,nt
COc1nc(Nc2nc3ccccc3c(=O)[nH]2)nc2ccc(C)cc12,i,55,i,52
Cc1ccc(Cc2cnc(NC(=O)c3ccco3)s2)cc1,i,57.8,i,nt
CC(C)CC#Cc1ccc2c(c1)O[C@H](CN(C)C(=O)Cc1ccccn1)[C@@H](C)CN([C@@H](C)CO)S2(=O)=O,nt,nt,nt,i
Cc1ccc(Nc2nc3c(c(=O)[nH]2)CCCC3)cc1,i,i,i,i
CC(C)(C)OC(=O)N1CCC(C(=O)Nc2ccc(C(=O)NCc3ccccc3)cc2)CC1,nt,i,i,i
CCC(C)(C)c1ccc(OCCCC[n+]2cccc(C)c2C)c(C(C)(C)CC)c1,i,52,i,nt
CCCc1[nH]c2ccc(C#N)cc2c1CCC,i,i,53,i
SMILES,HSP90 refold inh,TWEAK-Fn14 inh,TROY NFkB inh,LGR2 antag
O=C(/C=C\c1cccs1)c1c(O)ccc2ccc(=O)oc12,i,51,i,i
COc1ccc2cc3c(N)nn(C(=O)c4ccc(Cl)c([N+](=O)[O-])c4)c3nc2c1,i,55,i,nt
COc1cc(NC(=O)COc2ccc(Cl)cc2)ccc1-c1cc2ccccc2oc1=O,i,59.2,i,i
O=C1c2cccc(OCC(=O)N3CCCc4ccccc43)c2CCN1Cc1ccc(Br)cc1,i,79,i,i
c1ccc2c(-c3cnc4cccnn34)cncc2c1,nt,i,i,i
O=S(=O)(CC(CN1CCCCC1)N1CCCCC1)c1ccc2ccccc2c1 (stereo not drawn),i,i,i,50.1
O=C(Nc1ccc(NC(=O)C2CC2)cn1)c1ccccc1Cl,i,i,i,nt
Cc1ccc(C(=O)Nn2c(N)c(S(=O)(=O)c3ccc(C)cc3)c3nc4ccccc4nc32)cc1,i,i,i,nt
O=C(COC(=O)c1ccccc1C(=O)c1ccc(Cl)c([N+](=O)[O-])c1)NC1CC1,i,95.2,65.3,105.3
O=C(Nc1nc2c(s1)CCCC2)c1ccc(S(=O)(=O)N2CCCc3ccccc32)cc1,i,69,i,i
CCN1C(=O)/C(=C/c2nc3ccccc3c(=O)n2-c2ccc(C)cc2)c2ccccc21,i,67,i,i

# Assay outcomes: PubChem, several laboratories
